# For part of these data: Measured potencies and affinities stand elsewhere.
# Assays:
# Set-up in all cases: scale not given: direction of the effect not stated beside the values
# [1] = target: Protein translocase subunit SecA (Escherichia coli (strain K12)) (UniProt P10408); experiment: Assay to Identify E. coli SecA ATPase Inhibitors; assay type: functional; settings: 30 µM
# [2] = target: T1, Ubiquitin-activating enzyme e1, putative (Leishmania donovani (strain BPK282A1)) (UniProt E9BSI1); experiment: Leishmania donovani Ubiquitin Activating Enzyme (LdE1); assay type: functional; settings: 30 µM
# T1 sequence (whole entry): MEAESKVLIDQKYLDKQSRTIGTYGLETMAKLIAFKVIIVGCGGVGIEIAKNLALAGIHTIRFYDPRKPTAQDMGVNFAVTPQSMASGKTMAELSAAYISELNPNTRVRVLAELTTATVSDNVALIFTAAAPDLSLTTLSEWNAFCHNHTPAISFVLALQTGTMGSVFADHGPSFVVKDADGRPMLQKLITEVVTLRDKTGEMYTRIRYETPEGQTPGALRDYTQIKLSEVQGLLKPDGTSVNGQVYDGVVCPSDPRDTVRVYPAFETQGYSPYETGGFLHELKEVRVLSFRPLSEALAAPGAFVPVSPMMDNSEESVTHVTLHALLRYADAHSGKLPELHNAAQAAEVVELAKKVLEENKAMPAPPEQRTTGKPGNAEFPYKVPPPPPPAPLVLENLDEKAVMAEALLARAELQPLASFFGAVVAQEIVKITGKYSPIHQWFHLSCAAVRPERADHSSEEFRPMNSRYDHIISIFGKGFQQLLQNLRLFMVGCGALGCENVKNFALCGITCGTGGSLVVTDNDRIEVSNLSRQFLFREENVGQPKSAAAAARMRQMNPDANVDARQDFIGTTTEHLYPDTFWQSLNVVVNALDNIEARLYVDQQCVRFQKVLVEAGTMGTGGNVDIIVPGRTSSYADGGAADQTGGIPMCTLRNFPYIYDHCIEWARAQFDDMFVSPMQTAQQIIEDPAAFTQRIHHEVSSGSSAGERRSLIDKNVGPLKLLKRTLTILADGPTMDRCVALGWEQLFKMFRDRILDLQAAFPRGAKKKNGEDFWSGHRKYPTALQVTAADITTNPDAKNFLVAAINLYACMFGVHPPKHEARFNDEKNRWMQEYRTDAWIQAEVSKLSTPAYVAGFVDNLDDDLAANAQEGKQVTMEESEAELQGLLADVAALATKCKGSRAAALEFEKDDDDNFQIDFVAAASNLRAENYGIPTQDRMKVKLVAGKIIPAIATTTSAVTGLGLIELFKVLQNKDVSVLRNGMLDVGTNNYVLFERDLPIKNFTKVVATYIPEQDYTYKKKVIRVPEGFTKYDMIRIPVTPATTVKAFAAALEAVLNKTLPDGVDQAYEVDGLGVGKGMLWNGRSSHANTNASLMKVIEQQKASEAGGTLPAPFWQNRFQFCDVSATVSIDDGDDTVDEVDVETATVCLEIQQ
# [3] = target: AMP-activated protein kinase, AMPK (Homo sapiens) (UniProt P54646+O43741+P54619+Q9UGJ0+Q9Y478+Q13131+Q9UGI9); experiment: AMP-dependent Kinase enzyme assay. An in vitro enzyme assay that detects ADP turnover that is directly proportional to AMPK activity. This uses naive AMPK that is activated during the assay with MK-8722; assay type: functional; settings: 30 µM
# [4] = target: Sialic acid-binding Ig-like lectin 9 (Homo sapiens) (UniProt Q9Y336); experiment: Hs-Siglec9 ALPHAscreen SOP 20170721; settings: 10 µM
# Sequence of Sialic acid-binding Ig-like lectin 9 (Homo sapiens) (Q9Y336 whole entry): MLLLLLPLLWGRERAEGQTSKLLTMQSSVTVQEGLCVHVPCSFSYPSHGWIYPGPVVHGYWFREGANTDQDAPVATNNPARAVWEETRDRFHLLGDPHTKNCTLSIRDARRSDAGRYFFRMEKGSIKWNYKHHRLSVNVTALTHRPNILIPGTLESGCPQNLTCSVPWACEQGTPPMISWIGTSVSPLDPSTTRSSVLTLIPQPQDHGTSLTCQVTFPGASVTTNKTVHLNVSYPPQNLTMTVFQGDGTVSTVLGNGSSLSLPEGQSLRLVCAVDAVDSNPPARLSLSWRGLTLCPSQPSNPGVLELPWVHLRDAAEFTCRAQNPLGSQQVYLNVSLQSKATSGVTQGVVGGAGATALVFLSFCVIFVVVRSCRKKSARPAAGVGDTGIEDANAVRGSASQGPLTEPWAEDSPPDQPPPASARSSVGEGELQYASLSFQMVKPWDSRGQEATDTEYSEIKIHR
# [5] = system: Trypanosoma cruzi; experiment: Trypanosoma cruzi phosphomannomutase and mannose-1-phosphate guanylyltransferase assay; assay type: functional; settings: 10 µM
# [6] = target: T2, Arginase-2, mitochondrial (Homo sapiens) (UniProt P78540); experiment: in vitro enzyme assay to detect the production of urea directly proportional to the activity of Arginase II; assay type: functional; settings: 33.3 µM; also: in the data most compounds retested in dose-response had high values
# T2 sequence (whole entry): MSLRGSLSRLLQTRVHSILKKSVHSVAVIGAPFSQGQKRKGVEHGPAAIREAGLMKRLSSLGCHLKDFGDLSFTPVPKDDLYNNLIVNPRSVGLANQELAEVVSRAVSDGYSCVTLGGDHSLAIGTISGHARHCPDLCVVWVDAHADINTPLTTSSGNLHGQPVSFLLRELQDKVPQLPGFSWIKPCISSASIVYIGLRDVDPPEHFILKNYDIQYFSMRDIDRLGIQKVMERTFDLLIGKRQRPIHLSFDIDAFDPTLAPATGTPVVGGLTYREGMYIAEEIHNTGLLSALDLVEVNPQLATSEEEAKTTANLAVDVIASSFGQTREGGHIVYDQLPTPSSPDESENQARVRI
# [7] = target: T3, Proteasome subunit beta (Trypanosoma cruzi) (UniProt O96673); experiment: Trypanosoma cruzi proteasome chymotrypsin-like activity (TcProtChymo) assay.; also: in the data most compounds retested in dose-response had high values; assay type: functional; settings: 9.37 µM
# T3 sequence (whole entry): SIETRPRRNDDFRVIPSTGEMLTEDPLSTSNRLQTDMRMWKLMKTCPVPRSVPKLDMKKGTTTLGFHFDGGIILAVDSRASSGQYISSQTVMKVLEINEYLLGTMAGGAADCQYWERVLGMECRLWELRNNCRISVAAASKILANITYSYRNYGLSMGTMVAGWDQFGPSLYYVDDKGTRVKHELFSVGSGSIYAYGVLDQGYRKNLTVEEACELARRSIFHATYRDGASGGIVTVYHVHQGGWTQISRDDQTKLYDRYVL
# [8] = species on record: Homo sapiens; experiment: To identify inhibition of the IFN signalling (Jak-Stat) pathway via expression of an eGFP reporter gene under the control of an IFN-stimulated response element (ISRE) containing MxA promoter.; assay type: functional; settings: 30 µM
# [9] = target: T4, Tyrosyl-tRNA synthetase, putative (Trypanosoma cruzi (strain CL Brener)) (UniProt Q4DSP6); experiment: Trypanosoma cruzi tyrosyl tRNA synthetase (TcYRS) _High Tyrosine SOP; assay type: functional; settings: 30 µM; also: in the data most compounds retested in dose-response had high values
# T4 sequence (whole entry): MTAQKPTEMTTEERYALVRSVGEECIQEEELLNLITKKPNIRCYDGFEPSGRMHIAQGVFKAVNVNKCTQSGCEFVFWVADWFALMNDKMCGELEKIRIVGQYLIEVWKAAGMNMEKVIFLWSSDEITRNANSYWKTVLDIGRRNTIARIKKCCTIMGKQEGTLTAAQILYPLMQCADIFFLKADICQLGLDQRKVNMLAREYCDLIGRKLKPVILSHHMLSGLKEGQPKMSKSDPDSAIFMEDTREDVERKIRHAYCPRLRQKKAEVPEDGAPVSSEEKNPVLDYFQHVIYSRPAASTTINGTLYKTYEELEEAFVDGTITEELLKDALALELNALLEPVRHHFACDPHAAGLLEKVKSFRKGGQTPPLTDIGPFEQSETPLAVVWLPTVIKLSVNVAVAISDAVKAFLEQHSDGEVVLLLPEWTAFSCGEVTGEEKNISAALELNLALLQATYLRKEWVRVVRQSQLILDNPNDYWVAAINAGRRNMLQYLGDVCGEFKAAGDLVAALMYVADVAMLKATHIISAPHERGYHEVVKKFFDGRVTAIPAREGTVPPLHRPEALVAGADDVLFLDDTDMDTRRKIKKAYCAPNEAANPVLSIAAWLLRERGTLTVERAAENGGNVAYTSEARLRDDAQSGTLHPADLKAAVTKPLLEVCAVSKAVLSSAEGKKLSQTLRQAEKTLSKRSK
# [10] = target: T4, Tyrosyl-tRNA synthetase, putative (Trypanosoma cruzi (strain CL Brener)); experiment: Trypanosoma cruzi tyrosyl tRNA synthetase (TcYRS) SOP; assay type: functional; settings: 30 µM
# [11] = target: Chromo domain-containing protein 1 (Saccharomyces cerevisiae (strain ATCC 204508 / S288c) (Baker's yeast)) (UniProt P32657); experiment: ScCHD-1 Enzyme Inhibition Assay; assay type: functional; settings: 30 µM; also: in the data most compounds retested in dose-response had high values
# Sequence of Chromo domain-containing protein 1 (Saccharomyces cerevisiae (strain ATCC 204508 / S288c) (Baker's yeast)) (P32657 whole entry, the tested form may be a part): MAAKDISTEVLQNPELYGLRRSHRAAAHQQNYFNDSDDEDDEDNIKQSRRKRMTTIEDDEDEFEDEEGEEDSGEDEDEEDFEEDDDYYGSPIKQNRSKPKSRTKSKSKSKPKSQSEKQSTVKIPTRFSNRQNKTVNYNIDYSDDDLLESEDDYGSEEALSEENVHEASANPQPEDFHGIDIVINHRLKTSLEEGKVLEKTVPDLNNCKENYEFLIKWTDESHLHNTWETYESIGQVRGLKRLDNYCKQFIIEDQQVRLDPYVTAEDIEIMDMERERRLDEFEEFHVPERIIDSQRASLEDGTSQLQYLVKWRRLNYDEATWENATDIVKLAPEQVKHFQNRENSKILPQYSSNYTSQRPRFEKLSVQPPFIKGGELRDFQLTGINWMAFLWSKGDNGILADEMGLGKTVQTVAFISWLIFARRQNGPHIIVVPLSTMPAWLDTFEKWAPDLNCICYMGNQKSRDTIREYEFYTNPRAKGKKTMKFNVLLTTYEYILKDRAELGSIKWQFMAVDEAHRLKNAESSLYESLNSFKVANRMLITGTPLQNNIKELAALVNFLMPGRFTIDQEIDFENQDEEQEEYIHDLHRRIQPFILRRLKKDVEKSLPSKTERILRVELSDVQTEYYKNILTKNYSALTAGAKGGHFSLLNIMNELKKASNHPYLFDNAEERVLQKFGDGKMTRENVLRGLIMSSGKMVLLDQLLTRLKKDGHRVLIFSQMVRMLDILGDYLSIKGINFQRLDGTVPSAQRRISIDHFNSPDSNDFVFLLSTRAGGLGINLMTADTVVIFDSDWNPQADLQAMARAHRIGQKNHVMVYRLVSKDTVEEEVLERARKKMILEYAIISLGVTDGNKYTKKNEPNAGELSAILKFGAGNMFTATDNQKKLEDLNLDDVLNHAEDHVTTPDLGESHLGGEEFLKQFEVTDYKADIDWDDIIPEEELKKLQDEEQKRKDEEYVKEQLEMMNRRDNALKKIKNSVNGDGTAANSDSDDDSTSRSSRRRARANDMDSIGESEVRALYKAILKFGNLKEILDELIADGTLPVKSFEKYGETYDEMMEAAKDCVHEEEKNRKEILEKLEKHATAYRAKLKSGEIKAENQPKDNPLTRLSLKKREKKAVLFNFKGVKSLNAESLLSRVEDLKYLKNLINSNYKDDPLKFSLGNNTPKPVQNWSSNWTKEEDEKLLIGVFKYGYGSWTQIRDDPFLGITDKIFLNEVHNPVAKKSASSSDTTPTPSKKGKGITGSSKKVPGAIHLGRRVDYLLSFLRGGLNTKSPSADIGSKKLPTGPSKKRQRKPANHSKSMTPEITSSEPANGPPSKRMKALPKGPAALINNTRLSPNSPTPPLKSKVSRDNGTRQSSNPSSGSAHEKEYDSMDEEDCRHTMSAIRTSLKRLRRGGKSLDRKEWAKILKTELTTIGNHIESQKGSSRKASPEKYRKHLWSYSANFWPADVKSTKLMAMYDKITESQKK
# Sequence of Protein translocase subunit SecA (Escherichia coli (strain K12)) (P10408 whole entry): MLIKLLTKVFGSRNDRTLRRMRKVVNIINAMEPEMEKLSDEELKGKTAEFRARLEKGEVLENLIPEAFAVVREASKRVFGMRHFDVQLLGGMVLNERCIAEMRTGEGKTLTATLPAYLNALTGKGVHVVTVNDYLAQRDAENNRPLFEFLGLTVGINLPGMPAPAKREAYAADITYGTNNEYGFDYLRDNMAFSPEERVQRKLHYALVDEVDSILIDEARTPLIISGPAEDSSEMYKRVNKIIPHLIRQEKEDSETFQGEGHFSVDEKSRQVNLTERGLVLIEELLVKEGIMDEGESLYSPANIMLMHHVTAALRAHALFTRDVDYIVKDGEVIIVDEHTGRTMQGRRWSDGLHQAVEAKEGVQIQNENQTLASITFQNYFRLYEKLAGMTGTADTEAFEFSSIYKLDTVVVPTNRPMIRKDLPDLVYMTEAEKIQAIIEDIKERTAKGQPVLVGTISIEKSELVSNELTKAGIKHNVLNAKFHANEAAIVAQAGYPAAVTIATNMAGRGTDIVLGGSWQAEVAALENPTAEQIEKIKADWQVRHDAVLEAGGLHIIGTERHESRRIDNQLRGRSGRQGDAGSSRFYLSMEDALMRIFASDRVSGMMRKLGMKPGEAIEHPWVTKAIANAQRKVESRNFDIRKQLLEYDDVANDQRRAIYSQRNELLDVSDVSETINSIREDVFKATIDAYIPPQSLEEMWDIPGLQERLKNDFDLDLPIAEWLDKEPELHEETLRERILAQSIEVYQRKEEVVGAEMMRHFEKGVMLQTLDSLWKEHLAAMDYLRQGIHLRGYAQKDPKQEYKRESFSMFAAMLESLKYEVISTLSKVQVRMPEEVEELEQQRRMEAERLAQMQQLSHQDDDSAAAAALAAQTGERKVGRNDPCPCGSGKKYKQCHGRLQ
SMILES,Percent Effect [1] [%],Percent Effect [2] [%],Percent Effect [3] [%],Percent Effect [4] [%],Percent Effect [5] [%],Percent Effect [6] [%],Percent Effect [7] [%],Percent Effect [8] [%],Percent Effect [9] [%],Percent Effect [10] [%],Percent Effect [11] [%]
CN(CC(=O)N1CCN(c2ncccn2)CC1)c1ccc(Cl)cn1,0.47,8.11,-0.12,10.1,5.79,14.3,9.83,16.3,4.76,14.6,-1.14
COc1ccc(C2CCCN2C(=O)CCNc2ncccn2)cc1 (stereo unspecified),-2.77,0,-2.54,0.524,-1.57,5,7.1,1.66,1.07,-5,-1.55
Cc1cccc(CN2CC3(CCNCC3)OCC2=O)n1,-6.42,2.7,2.52,-3.05,1.37,-0.833,2.11,2.26,4.95,11,-6.46
Cc1ccc(CN2CC(C(=O)N3CCCC3)C3(CCOCC3)C2)s1 (stereo unspecified),0.462,0,0.717,0.63,-5.41,-54.3,2.05,5.33,2.08,0,-4.71
CCn1cnnc1C1CCN(C(=O)c2cc3c(s2)CCC3)CC1,-5.61,20.2,-5.35,8.78,6.52,-7.22,20.2,-5.6,8.37,21.5,-4.66
O=C(CC1CCCCC1)N1CCN(C(=O)NCc2ccccn2)CC1,-3.1,10.4,1.16,-0.668,1.86,1.05,6.39,-4.56,4.76,-16.5,-15
N#Cc1cc(NC(=O)c2ccccc2)ccc1N1CCC(O)CC1,-0.198,10.8,-7.93,6.67,2.51,9.05,10,-5.21,1.59,9.76,-2.82
CCc1ncc(CNC2CC(=O)N(CCc3cccc(Cl)c3)C2)cn1 (stereo unspecified),-5.45,13.7,-3.73,5.67,7.54,-3.59,6.76,0.221,6.25,11.1,-2.3
CCc1noc(CN2CCCN(C(N)=O)CC2)n1,-0.23,0,5.45,11.3,-6.7,4.94,5.98,21.4,-1.48,-8.86,-6.21
CC(C)c1ccc(OCn2ccc(C(=O)N3CCCC3)n2)cc1,-3.25,10.4,1.81,12.1,6.2,-81.4,12.5,52.2,3.23,8.64,-6.24
COc1ccc(C2Nc3ccccc3C3=NCCCN32)cc1OC (stereo unspecified),-5.46,-2.67,8.31,-1.83,-0.787,-1.63,-2.91,11.5,0,1.28,-8.33
Cc1cccnc1NC(=O)CC1(Cn2cnnn2)CCCCC1,-5.51,21.1,-0.535,3.53,1.66,1.18,9.11,-4.12,3.19,13,-13.8
CCc1ccc(C(=O)N2CCN(CCS(C)(=O)=O)CC2)o1,-3.79,-5.26,3.96,8.99,-0.752,0.383,4.18,10.7,5.39,7.32,0.21
Cc1cccc(-n2cc(C(=O)N3CCCC(n4cccn4)C3)nn2)c1 (stereo unspecified),-6.43,23.4,-0.0164,-1.49,5.78,-2.74,27.4,4.51,6.67,25.9,-14.2
CCn1cc(NC(=O)NCC(c2cccs2)N(C)C)cn1 (stereo unspecified),0.424,18.4,-2.49,5.82,-3.76,-3.83,7.69,2.58,5.39,19.5,-7.09
CCc1cc(NC2CCN(S(C)(=O)=O)CC2)n2nc(C)c(C)c2n1,0.159,4.17,4.89,-1.11,-4.37,-2.21,22.6,5.75,-10.5,2.56,-1.42
CC(=O)N1CCCCC1c1cc(CO)[nH]n1 (stereo unspecified),-1.55,1.35,7,5.31,1.78,2.09,12.3,10.5,3.23,6.49,9.52
COc1ccccc1CC(=O)NS(=O)(=O)c1ccc(C(N)=O)cc1,-0.063,0,0.334,0.784,-0.374,9.25,1.35,-4.28,3.88,-2.44,-0.229
COc1cc(CCC(=O)NCC2CCCN2C)ccc1OCC(F)(F)F (stereo unspecified),-2.12,7.89,-14,4.13,-0.0934,-2.88,11.4,14.2,5.42,16.1,-7.41
CC(=O)NCC1CCN(C(=O)c2csc(-c3ccc(C)cc3C)n2)CC1,-3.29,13.5,1.21,1.58,1.58,0.554,4.49,35.7,7.92,23.2,0.867
CN(C)[C@@H]1CCN(c2ncccn2)[C@H]1Cc1ccccc1,-5.52,5.2,0.378,3.63,2.06,-1.38,8.65,-3.26,2.15,6.17,1.34

# From ChEMBL document CHEMBL3988442, “University of Dundee, Small-Polar-MMV Screening Library” (2021)
